Results filed as inconclusive are left out. Active and inactive are the calls of the source. Unless noted, calls come from the whole dose curve; as a rule, active = well fitted curve in the direction sought with a large enough effect; inconclusive = small, poorly fitted or top-dose-only effect, or another doubt; inactive = no such curve, though single readings can be large; an effect the other way counts as inactive or inconclusive.
Key:
[1] = qHTS Assay for Identification of Small Molecule Antagonists for NFkB Signaling Pathway (AID 895; active = well fitted inhibition curve with a large enough effect in the signal ratio, with a control signal flat, not every such curve was filed as active; the % refers to the signal ratio; note: % is set by controls: 0 for no effect and ±100 for the full control effect)
In short: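 ME-180 NFkB-bla cells (beta-lactamase under NFkB response element), plated overnight, treated with compound then 10 pM TNF alpha (about EC50) for 5 hrs at 37 C. LiveBLAzer FRET read at 460/530 nm emission, 405 nm excitation.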

[2] = Confirmation and Secondary Assay for Modulators of Hemoglobin Beta Chain Splicing at IVS2 654 locus (AID 910);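 note: HeLa cells stably carrying EGFP split by mutant beta-globin IVS2-654 intron; % of control where 0% means no effect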
In short: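 HeLa cells stably expressing EGFP interrupted by β-globin IVS2-654 intron, seeded overnight in Opti-MEM/2% FCS, then treated 2 days at 37 °C. Restored splicing read as total peak GFP intensity per well by laser scanning cytometry (488 nm excitation, 500–520 nm emission); 500 nM antisense PNA as control.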

[3] = qHTS Assay for Identification of Small Molecule Agonists for Hypoxia Response Element Signaling Pathway (AID 914; active = well fitted activation curve with a large enough effect in the signal ratio, with a control signal flat, not every such curve was filed as active; the % refers to the signal ratio; note: % of control where 0% means no effect); conditions: ME-180 (cervical carcinoma) HRE-bla reporter, beta-lactamase ratio, CoCl2, 17 h; activation: hits give high values
In short: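 AC50 values come from titration-series %Activity, taken as the 460/530nm ratio of CCF4 fluorescence (excitation 405nm). CellSensor HRE-bla ME-180 cells were treated 17 hours at 37 C with compound plus an EC50 level of CoCl2.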

[4] = qHTS Assay for Identification of Small Molecule Agonists for Thrombopoietin (TPO) Signaling Pathway (AID 917); note: % is set by controls: 0 for no effect and ±100 for the full control effect
In short: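 Ba/F3 (mouse) + hTPO receptor + GpIIb-promoter luciferase; IL-3 withdrawn overnight; compound + 26 pM TPO (EC50), 24 hrs, 37 C, 5% CO2; Steadylite luminescence, 10 min RT.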

[5] = Confirmation and Secondary Assay for Modulators of Hemoglobin Beta Chain Splicing at IVS2 705 locus (AID 930);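 note: HeLa cells stably expressing the EGFP-705 splicing reporter; series mostly up to about 46 µM; % of control where 0% means no effect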
In short: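 Restored EGFP fluorescence after 2-day compound exposure reports splicing correction in IVS2-705 EGFP reporter HeLa cells; positive control was 500 nM splice-blocking PNA oligo. Signal measured as well total peak GFP intensity (488 nm excitation).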

[6] = molecular target: Muscarinic acetylcholine receptor M1 (Rattus norvegicus) (UniProt P08482); assay: qHTS Assay for Antagonists of Acetylcholine Muscarinic M1 Receptor: Measurement of IP-One Response (AID 944); note: nearly all actives have a fitted effect of over 75% in size
Chain of Muscarinic acetylcholine receptor M1 (Rattus norvegicus) (P08482 whole entry, looked up): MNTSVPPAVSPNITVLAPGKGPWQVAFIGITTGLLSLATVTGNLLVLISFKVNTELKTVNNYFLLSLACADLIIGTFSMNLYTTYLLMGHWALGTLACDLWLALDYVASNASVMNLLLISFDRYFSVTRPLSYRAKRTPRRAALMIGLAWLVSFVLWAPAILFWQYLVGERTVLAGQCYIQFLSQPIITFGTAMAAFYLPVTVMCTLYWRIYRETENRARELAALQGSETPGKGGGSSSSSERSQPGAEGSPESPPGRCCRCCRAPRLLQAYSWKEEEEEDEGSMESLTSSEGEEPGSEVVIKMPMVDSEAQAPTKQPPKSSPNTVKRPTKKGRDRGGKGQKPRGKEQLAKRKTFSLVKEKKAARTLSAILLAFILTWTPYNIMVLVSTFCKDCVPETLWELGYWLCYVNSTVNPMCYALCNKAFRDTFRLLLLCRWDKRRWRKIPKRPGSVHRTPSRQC
In short: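 Read-out: HTRF competition between d2-IP1 and Eu-cryptate anti-IP1 antibody, emission 620 and 665 nm. Stimulus was carbachol, EC80 (200 nM), for 30 min in M1-CHO cells (rat receptor), after 10 min compound pre-treatment.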

[7] = molecular target: Pyruvate kinase (Leishmania mexicana) (UniProt Q27686); assay: qHTS Validation Assay for Inhibitors of Leishmania Mexicana Pyruvate Kinase (AID 945);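 note: 0% = DMSO only neutral control wells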
Chain of Pyruvate kinase (Leishmania mexicana) (Q27686 2-499 E452W): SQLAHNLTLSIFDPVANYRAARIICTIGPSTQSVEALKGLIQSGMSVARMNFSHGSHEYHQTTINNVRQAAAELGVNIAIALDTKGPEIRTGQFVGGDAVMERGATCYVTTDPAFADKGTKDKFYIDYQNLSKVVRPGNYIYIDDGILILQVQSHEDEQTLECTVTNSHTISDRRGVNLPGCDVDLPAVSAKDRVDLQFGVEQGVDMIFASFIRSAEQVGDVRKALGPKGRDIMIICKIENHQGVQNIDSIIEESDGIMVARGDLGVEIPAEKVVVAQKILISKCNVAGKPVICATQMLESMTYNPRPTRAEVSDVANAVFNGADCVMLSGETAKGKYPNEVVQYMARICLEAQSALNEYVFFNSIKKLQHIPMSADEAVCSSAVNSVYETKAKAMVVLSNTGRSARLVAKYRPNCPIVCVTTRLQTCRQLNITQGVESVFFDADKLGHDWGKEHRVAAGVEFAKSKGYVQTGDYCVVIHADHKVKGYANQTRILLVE
In short: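 Purified LmPYK (E451W mutant, 0.2 nM) was incubated 1 h at room temperature with 0.5 mM PEP and 0.1 mM ADP in 50 mM imidazole pH 7.2, 50 mM KCl, 7 mM MgCl2; ATP formed was read by PKLight luminescence, normalized to DMSO wells.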

[8] = molecular target: Pyruvate kinase PKM (Homo sapiens) (UniProt P14618); assay: qHTS Assay for Activators of Human Muscle Pyruvate Kinase (AID 954; active = well fitted curve in the direction sought with a large enough effect, not every such curve was filed as active;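 note: 0% = uninhibited enzyme and -100% = no enzyme or full thiadiazolimine inhibition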)
Chain of Pyruvate kinase PKM (Homo sapiens) (P14618 whole entry, looked up): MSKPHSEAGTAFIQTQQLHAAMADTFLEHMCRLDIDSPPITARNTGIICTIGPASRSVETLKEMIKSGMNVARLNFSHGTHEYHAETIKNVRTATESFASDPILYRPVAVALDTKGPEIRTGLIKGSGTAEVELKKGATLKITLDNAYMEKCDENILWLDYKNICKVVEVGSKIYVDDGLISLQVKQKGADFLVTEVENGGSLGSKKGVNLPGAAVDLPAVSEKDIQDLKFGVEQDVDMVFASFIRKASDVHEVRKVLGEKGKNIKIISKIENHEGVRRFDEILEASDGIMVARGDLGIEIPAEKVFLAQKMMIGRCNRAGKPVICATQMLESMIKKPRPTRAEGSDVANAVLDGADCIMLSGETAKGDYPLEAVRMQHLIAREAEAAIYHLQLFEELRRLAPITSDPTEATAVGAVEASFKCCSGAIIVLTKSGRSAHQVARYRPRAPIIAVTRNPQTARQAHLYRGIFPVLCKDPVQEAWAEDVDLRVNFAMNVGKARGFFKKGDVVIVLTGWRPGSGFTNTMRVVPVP
In short: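 Compound pinned into substrate mix (0.5 mM PEP, 0.1 mM ADP), then 0.1 nM PKM2 added; 1 h, RT. Stop/detection luciferase reagent added, luminescence read. Normalized to no-inhibition and no-enzyme or reference-inhibitor controls.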

[9] = molecular target: Cytochrome P450 2C19 (Homo sapiens) (UniProt P33261); assay: qHTS Assay for Inhibitors and Substrates of Cytochrome P450 2C19 (AID 899); note: nearly all actives have a fitted effect of over 60% in size; note: potency is the fitted concentration of half-maximal effect
Chain of Cytochrome P450 2C19 (Homo sapiens) (P33261 whole entry, looked up): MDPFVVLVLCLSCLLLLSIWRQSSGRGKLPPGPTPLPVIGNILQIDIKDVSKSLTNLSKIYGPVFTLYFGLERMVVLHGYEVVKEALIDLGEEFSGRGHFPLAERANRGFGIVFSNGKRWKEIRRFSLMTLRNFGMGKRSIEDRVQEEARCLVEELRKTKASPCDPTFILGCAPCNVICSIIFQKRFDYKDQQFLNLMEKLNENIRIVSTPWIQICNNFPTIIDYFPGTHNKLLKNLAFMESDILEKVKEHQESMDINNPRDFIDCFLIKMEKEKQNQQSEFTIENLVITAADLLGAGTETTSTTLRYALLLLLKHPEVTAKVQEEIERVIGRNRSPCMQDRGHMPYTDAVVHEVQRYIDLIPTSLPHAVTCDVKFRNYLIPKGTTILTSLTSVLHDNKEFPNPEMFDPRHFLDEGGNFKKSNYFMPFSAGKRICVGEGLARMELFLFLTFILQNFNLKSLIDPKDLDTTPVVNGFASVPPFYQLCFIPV
In short: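 Signal comes from luciferase acting on luciferin released by CYP2C19-mediated hydroxylation of Luciferin-H EGE, 10uM (KM). Assay mix: 5nM enzyme, 50mM KPO4; 60 min at 37C with NADPH regeneration. Data normalized against 57uM ketoconazole.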

[10] = Cell Viability - LYMP2-001 (AID 921);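 note: series mostly up to about 92 µM; cells exposed to compound for 24 h at 37 °C; 0% = DMSO only and full inhibition = tetraoctylammonium bromide control wells; nearly all actives have a fitted effect of over 70% in size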
In short: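 CellTiter-Glo luminescence (intracellular ATP) after 24 hr compound exposure at 37 C, 2500 lymphoblastoid cells/well in complete medium. AC50 fitted with standard Hill equation; tetraoctylammonium bromide positive control.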

[11] = MultiTox-Fluor Cytotoxicity Assay - LYMP1-001 - Dead Cells (AID 946);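 note: 0% = DMSO and 100% = tetraoctylammonium bromide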
In short: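 LYMP1-001 lymphoblastoid cells (2500/well) treated 16 h at 37 C. Dead-cell protease cleavage of bis-AAF-R110 read at Ex/Em 485/520. Normalized to DMSO and 15 uM tetraoctylammonium bromide; AC50 from Hill fits.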

[12] = MultiTox-Fluor Cytotoxicity Assay - LYMP1-001 - Live Cells (AID 947);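 note: 0% = DMSO only and full inhibition = tetraoctylammonium bromide control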
[13] = Cell Viability - LYMP1-002 - Assay at 16 hr (AID 948);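 note: 0% = DMSO alone and full effect = 92 µM tetraoctylammonium bromide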
In short: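 LYMP1-002 human lymphoblastoid cells, 2500/well; 5 hr 37 C; cpd 16 hr 37 C; CellTiter-Glo 30 min RT; luminescence (ATP). Concentration-response, Hill-fit AC50. Pos ctrl tetraoctylammonium bromide.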

[14] = MultiTox-Fluor Cytotoxicity Assay - LYMP1-002 - Live Cells (AID 955); note: % is set by controls: 0 for no effect and ±100 for the full control effect
In short: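 LYMP1-002 lymphoblastoid cells; 2500 cells/well; 16 hr compound exposure, 37 C; MultiTox-Fluor reagent 60 min RT; live-cell fluorescence Ex/Em=405/510; qHTS concentration-response, Hill-equation AC50; tetraoctylammonium bromide positive control.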

[15] = MultiTox-Fluor Cytotoxicity Assay - LYMP1-002 - Dead Cells (AID 960);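 note: 0% = DMSO and 100% = tetraoctylammonium bromide; nearly all actives have a fitted effect of over 60% in size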
In short: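 Readout: fluorescence at 485/520 from cell-impermeant bis-AAF-R110 cleaved by proteases leaking from damaged cells. LYMP1-002 lymphoblastoid line, 16 hr compound treatment at 37 C, concentration-response in qHTS format; Hill-equation AC50 values.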

[16] = MultiTox-Fluor Cytotoxicity Assay - LYMP1-003 - Dead Cells (AID 961);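 note: 0% = DMSO and 100% = tetraoctylammonium bromide; nearly all actives have a fitted effect of over 70% in size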
In short: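 LYMP1-003 human lymphoblastoid cells (2500/well) exposed to compound 16 h at 37 C in complete medium; dead-cell protease read with bis-AAF-R110 fluorescence (Ex/Em 485/520) after 60 min at room temperature. Normalized to DMSO and 15 uM tetraoctylammonium bromide; AC50 from Hill fit.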

[17] = molecular target: Muscarinic acetylcholine receptor M1 (Rattus norvegicus) (UniProt P08482); assay: qHTS Assay for Antagonists of Acetylcholine Muscarinic M1 Receptor: Kinetic Measurement of Intracellular Calcium Response (AID 943);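 note: Fluo-4 calcium signal as peak divided by basal fluorescence over 4 min; series mostly up to about 35 µM; nearly all actives have a fitted effect of over 75% in size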
In short: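 Read-out: peak over basal Fluo-4 fluorescence, kinetic at 1 Hz for 4 min after EC80 carbachol (100 nM final). Rat M1-CHO cells, dye loaded 1 h at 37C, compound added 10 min before agonist.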

NC1(C(=O)O)CC1
inactive: Potency [1] | Potency [2] | activation [3] -20.7% | Potency [4] | outcome [5] | Potency [6] | Potency [7] | outcome [8]

CC(=O)C(C)=O
inactive: Potency [1] | Potency [9] | outcome [10] | Potency [6] | Potency [7] | outcome [11] | outcome [12] | outcome [13] | outcome [8] | outcome [14] | outcome [15] | outcome [16]

N[C@H](C(=O)O)c1cc(O)cc(O)c1
inactive: Potency [1] | Potency [9] | Potency [4] | Potency [17] | Potency [6] | Potency [7] | outcome [8]

O=[N+]([O-])c1cccc2cn[nH]c12
inactive: Potency [1] | Potency [9] | Potency [2] | Potency [4] | outcome [5] | Potency [6] | Potency [7] | outcome [8]

O=C(O)c1cccnc1C(=O)O
inactive: Potency [1] | Potency [9] | Potency [2] | Potency [4] | outcome [5] | Potency [17] | Potency [6] | Potency [7] | outcome [8]

CCCCCCN(CCCCCC)C(=O)Cc1c(-c2ccc(F)cc2)[nH]c2ccccc12
active: Potency [9] 3980 nM
inactive: Potency [1] | Potency [6] | Potency [7] | outcome [8]

O=C(O)/C(=C/c1c(C(=O)O)[nH]c2cc(Cl)cc(Cl)c12)c1ccccc1
inactive: Potency [1] | Potency [4] | Potency [17] | Potency [6] | Potency [7] | outcome [8]

O=C(O)C1=CCCNC1
inactive: Potency [1] | Potency [2] | Potency [4] | outcome [5] | Potency [17] | Potency [6] | Potency [7] | outcome [8]

NC(=O)c1ccccc1
inactive: Potency [1] | Potency [9] | Potency [4] | outcome [10] | Potency [17] | Potency [6] | Potency [7] | outcome [11] | outcome [12] | outcome [13] | outcome [8] | outcome [14] | outcome [16]

CSC(=N)N
inactive: Potency [1] | Potency [4] | Potency [17] | Potency [6] | Potency [7] | outcome [8]
active: Potency [9] 631 nM

N=C(N)c1ccccc1
inactive: Potency [1] | Potency [4] | Potency [17] | Potency [6] | Potency [7] | outcome [8]

CNc1cc(NS(=O)(=O)c2ccc(N)cc2)nc(NC)n1
inactive: Potency [1] | Potency [9] | Potency [4] | Potency [17] | Potency [7] | outcome [8]

[Li+]
inactive: Potency [1] | activation [3] 9.95% | Potency [4] | Potency [6] | Potency [7] | outcome [8]

— PubChem BioAssay (NCATS)
